# Hits are enriched below; roughly 3.1% of the tested compounds scored in any of these assays.
# 14-3-3 Bad PPI: disrupts binding of bovine 14-3-3 zeta to phospho-Bad peptide. P63103. TR-FRET 14-3-3zeta/Dy647-pBad peptide displacement, 1 h. 220,000 tested, 0.71% active. inhibition, % at 21.7 µM;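 active = inhibition above about 70%, limit read from the data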;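 also: 0% = full 14-3-3 plus peptide FRET controls and 100% = background without 14-3-3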
# Target sequence (P63103 whole entry, looked up): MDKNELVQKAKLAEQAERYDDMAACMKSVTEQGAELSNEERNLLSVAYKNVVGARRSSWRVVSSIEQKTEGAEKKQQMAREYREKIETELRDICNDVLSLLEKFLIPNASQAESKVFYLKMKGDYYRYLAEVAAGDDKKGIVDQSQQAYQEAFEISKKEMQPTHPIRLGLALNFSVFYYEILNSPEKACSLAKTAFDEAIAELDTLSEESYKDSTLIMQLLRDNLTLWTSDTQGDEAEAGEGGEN
# Mcl1-Noxa inh: Mcl-1/Noxa interaction inhibition | Q07820 | TR-FRET Mcl-1/Noxa peptide binding, 2 h | inhibition, % at 21.7 µM | 220,000 tested, 1.5% active | AID 1022;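 active = compounds that cut the protein-peptide binding signal by more than 50% relative to plate controls in a single-dose test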;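 also: His-tagged Mcl-1 with rhodamine Noxa BH3 peptide and terbium anti-His antibody; 0% = Mcl-1 plus Noxa peptide wells and 100% = peptide-only wells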
# Mcl1 Bid PPI: disrupts binding of human Mcl-1 to Bid peptide. TR-FRET Mcl-1/Bid-Dy647 peptide binding, 1536-well. inhibition, % at 21.7 µM. 220,000 tested, 0.97% active. AID 1021;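 active = compounds that cut the binding signal by more than half at the single screening dose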;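 also: His-tagged Mcl-1 with europium anti-His antibody binding Bid BH3 peptide; 0% = Mcl-1 plus peptide wells and 100% = peptide-only wells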
# Mcl-1 Bim block: disrupts Bim peptide binding to human Mcl-1 | Q07820 | Bead-based flow cytometry, Bim peptide-Mcl-1 binding | inhibition, % at 10 µM | 190,000 tested, 0.1% active; in the data active = inhibition above about 40%;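 also: 0% = no compound tracer wells and 100% = peptide blocker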
# p47phox inh: p47phox (human) inhibition; AID 1274; 220,000 tested, 0.53% active; inhibition, % at 24.7 µM; p47phox/p22phox peptide binding, fluorescence polarization, 2 h; P14598;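 active = inhibition above about 30%, limit read from the data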;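 also: 0% = p47phox with labelled peptide and 100% = labelled peptide alone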
# * marks the source's active call; other numbers are inactive results; x = no result given; [ ] = dose if it differs, or a comment.
SMILES,14-3-3 Bad PPI,Mcl1-Noxa inh,Mcl1 Bid PPI,Mcl-1 Bim block,p47phox inh
Cn1c(O)c(/C=N/N2CCOCC2)c(=O)[nH]c1=S,-2,5,-11,x,-143
COC(=O)C1=CO[C@@H](C)[C@@H]2CN3CC[C@@]4(C(=O)Nc5ccccc54)[C@@H]3C[C@H]12,8,14,11,-4,14
O=C(N/N=C/C1C(=O)NC(=S)N(c2ccccc2)C1=O)c1cc(Br)c(O)c(Br)c1 (stereo unspecified),-17,32,-69,0,-20
Cc1nc2ccccc2c(=O)n1-c1ccncc1,7,-15,-33,x,-5
Cc1ccccc1-n1c(-c2ccoc2)nc2ccccc2c1=O,-6,-3,-16,0,20
O=C(O)c1cccc2c1NC(c1cccc([N+](=O)[O-])c1)C1CC(Sc3ccccc3[N+](=O)[O-])C(Cl)C21 (stereo unspecified),26,98*,43,-2,2
COc1ccc(/C=N/N=C(/N)N[N+](=O)[O-])c(OC)c1,-10,8,-17,-2,-14
CC1=NN(c2ccccc2)C(=O)C1/C=C1\C(=O)NC(=O)N(c2cc(C)cc(C)c2)C1=O (stereo unspecified),61,24,24,-2,-2
FC(F)(F)c1ccccc1CN1CCN(Cc2ccccc2)CC1,74*,12,12,-2,-8
COCCNP(=O)(c1ccccc1)c1nc2ccccc2s1 (stereo unspecified),1,4,58*,-2,-10
Cn1c(O)c(C(c2ccccn2)c2c(O)n(C)c(=S)[nH]c2=O)c(=O)[nH]c1=S,77*,4,4,2,4
c1nc2nc3c(c(N4CCNCC4)n2n1)CCCC3,3,7,-41,x,-1
COc1cccc(/C=C2\N=C(c3cncc(Br)c3)OC2=O)c1,2,14,3,-7,14
COC(=O)C1=Nc2ccccc2/C1=C\c1c(O)n(-c2cc(OC)ccc2OC)c(=O)[nH]c1=O,40,65*,23,1,-56
Cc1ccc(CN2CCN(C)CC2)c(C)c1,48,38,11,-5,-18
Cn1c(O)c(/C=C/C=Nc2ccccc2)c(=O)n(C)c1=S,5,70*,56*,-4,-267
O=C(O)c1ccc2c(c1)C1C(Cl)C(Sc3ccccc3[N+](=O)[O-])CC1C(c1cccc([N+](=O)[O-])c1)N2 (stereo unspecified),9,77*,-49,1,8
CNC(=O)O/N=C(\C)Cc1nnn(-c2cc(C)on2)n1,2,6,0,x,-6
O=C1NC(=O)C(=Cc2ccc(-c3cc(Cl)ccc3[N+](=O)[O-])o2)C(=O)N1,79*,87*,32,-4,-20
C[N+]1(C)C2CCC1CC(OC(=O)C(CO)c1ccccc1)C2 (stereo unspecified),91*,21,-14,0,-8
CN1/C(=C\C=C2C(=O)NC(=S)NC2=O)C(C)(C)c2ccccc21,-24,-35,82*,-3,-232
CCOC(=O)c1c(/N=C/C2C(=O)NC(=S)NC2=O)sc(C)c1C,42,34,67*,-1,-99
OCC[n+]1c2ccccc2nc2ccc(N3CCOCC3)cc21,-50,27,-27,x,155*
O=C1NC(=O)C2=Cc3ccc(O)cc3OC2(O)N1 (stereo unspecified),-6,11,-27,-1,1
CCC(C)(C)n1nnnc1CN1CCC(n2c(C)nc3cc(C(F)(F)F)ccc32)CC1,10,0,1,x,6
SMILES,14-3-3 Bad PPI,Mcl1-Noxa inh,Mcl1 Bid PPI,Mcl-1 Bim block,p47phox inh
CCN1CCN(c2cc(N3CCCC3)c(F)cc2[N+](=O)[O-])CC1,-5,65*,-20,-3,3
O=c1[nH]c(=S)n(C2CCCCC2)c(O)c1/C=N/N1CCOCC1,-10,-10,-43,x,-24
Cc1ccccc1C1=NCC(=O)N(CC(=O)N2CCCCC2)c2sc(C)c(C)c21,-6,-8,1,-5,-6
Cc1ccc2c(c1Cl)NC(C(=O)O)C1CC(Sc3ccccc3[N+](=O)[O-])C(Cl)C21 (stereo unspecified),41,97*,-37,x,3
COc1cccc(CN2CCCCC2c2cccnc2)c1 (stereo unspecified),81*,29,38,-1,2
O=c1c2ccccc2nc(/C=C/c2ccc(O)cc2)n1-c1ccccc1O,-19,9,6,x,-29
[N-]=[N+]=NC1C[C@H](n2ccc(=O)[nH]c2=O)O[C@@H]1CO (stereo partly specified),-3,1,-7,0,-4
O=c1oc2ccccc2c(O)c1[C@H]1c2ccc(O)cc2Oc2c1c(=O)oc1ccccc21,7,61*,-1,x,-30
Cc1[nH]c2ccccc2c1C(=O)C(=O)N1CCC2(CC1)OCCO2,-10,-7,-34,0,-5

# High-throughput results as filed in PubChem BioAssay.
